# Measured values taken from PMC5540273 (PLoS ONE, 2017).
# Assays:
# Details in all cases: concentration: 1 μM, replicates: in singlicate; n = 1
# RIOK1 = tested on: RIOK1
# RIOK2 = tested on: RIOK2
# RIOK3 = tested on: RIOK3
# RIPK1 = tested on: RIPK1
# RIPK2 = tested on: RIPK2
# RIPK4 = tested on: RIPK4
# RIPK5 = tested on: RIPK5
# ROCK1 = tested on: ROCK1
# ROCK2 = tested on: ROCK2
# ROS1 = tested on: ROS1
# 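Note: KINOMEscan kinase panel screen.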
SMILES,%Inh (RIOK1) [%],%Inh (RIOK2) [%],%Inh (RIOK3) [%],%Inh (RIPK1) [%],%Inh (RIPK2) [%],%Inh (RIPK4) [%],%Inh (RIPK5) [%],%Inh (ROCK1) [%],%Inh (ROCK2) [%],%Inh (ROS1) [%]
CC(=O)Nc1cn2nc(Oc3cccc(NC(=O)c4cccc(C(F)(F)F)c4)c3)ccc2n1,0,0,39,0,67,0,0,0,0,0
CN(C)CCOc1ccc(-c2cc(-c3ccc(Cl)c(O)c3)c(-c3ccncc3)[nH]2)cc1.Cl.Cl [SB-684387],0,32,0,36,88,7,13,99.2,98.9,10
CN1CCN(Cc2ccc(NC(=O)Nc3ccc(N(C)c4ccnc(Nc5ccc(CS(C)(=O)=O)cc5)n4)cc3)cc2)CC1.Cl [GW827654],94.1,100,93.4,40,34,72,94.9,94.6,99.2,40
Fc1cc(Cl)ccc1Nc1ccnc2cc(-c3ccc(CN4CCSCC4)o3)ccc12 [GW560106],9,0,0,0,94.7,0,0,29,32,20
Cc1ccc(C)c(NC(=O)Nc2ccc(C)c(-c3ccc(C(=O)Nc4ccncc4)cc3)c2)c1 [GSK1398473],38,48,0,42,8,11,7,0,0,0
COc1cccc(NC(=O)NCCNc2ccnc(Nc3ccc(F)cc3)n2)c1 [GSK1379879],31,0,13,13,0,23,0,6,15,0
CCOc1nccc(-c2c(-c3ccc(F)cc3)ncn2C2CCNCC2)n1 [SB-249175],44,24,42,23,31,53,8,53,19,11
COc1ccc(C)c(Nc2ccnc(Nc3ccc(-c4cnc[nH]4)cc3)n2)c1.Cl [GW784041],36,6,34,13,100,0,0,0,0,3
Cn1cc(-c2ccc3c(c2)CCN3C(=O)Cc2cc(F)cc(C(F)(F)F)c2)c2c(N)ncnc21 [GSK2635225],21,2,26,100,59,0,0,3,6,29
Cc1ccc(O)cc1Nc1ccnc2cc(-c3ccc(CN4CCCCC4)o3)ccc12 [GW557777],16,0,21,12,91,4,12,0,0,11
Cc1cccc(Nc2nc(NCCN)ncc2C(N)=O)c1 [GSK1292139],89,3,90.2,20,0,81,14,82,81,19
COc1ccc(NC(=O)c2ccoc2)cc1-c1ccc(C(=O)NCC2CC2)cc1 [GW810437],8,1,5,0,4,34,14,36,0,0
CC(C)c1nc(-c2cccc(NS(=O)(=O)c3c(F)cccc3F)c2)c(-c2ccnc(Nc3ccc(N4CCOCC4)nc3)n2)s1.Cl [GSK1723980],25,0,2,0,97.7,2,81,6,0,0
Cl.Cl.NC(CNC(=O)c1cc(Br)c(-c2ccnc3[nH]ccc23)s1)c1ccccc1 (centres unmarked) [GSK1322949],100,88,98,21,0,34,18,99.6,99.9,51
Fc1cc(Cl)ccc1Nc1ccnc2cc(-c3ccc(CN4CCOCC4)o3)ccc12 [GW560109],30,0,0,0,94.4,0,0,5,46,0
CCNC(=O)/C=C/c1n[nH]c2cc(Sc3ccccc3C(=O)NC)ccc12,0,7,0,0,29,4,18,4,1,33
N#CC1(c2cccc(C(=O)Nc3cccc(Oc4ccc5nc(NC(=O)C6CC6)sc5n4)c3)c2)CC1,0,0,0,15,55,0,0,0,0,1
Nc1ncnc2scc(-c3ccc(NC(=O)Cc4cc(F)ccc4F)cc3)c12.O=C(O)C(F)(F)F [SB-731254-M],0,13,1,0,23,20,53,0,0,17
CC(C)c1nc(-c2ccc(F)c(NS(=O)(=O)c3c(F)cccc3F)c2)c(-c2ccnc(Nc3ccc(N4CCOCC4)nc3)n2)s1 [GSK1804250],30,13,84,0,97.6,0,19,12,2,17
COc1ccc(C2=C(Nc3cccc(O)c3)C(=O)NC2=O)cc1 [SB-390766],22,0,0,0,32,10,0,18,19,0
CN(c1ccc2c(c1)nc(NCc1ccccc1)n2C)c1ccnc(Nc2ccc(CS(C)(=O)=O)cc2)n1.Cl [GW811603],50,0,44,100,0,49,24,20,47,57
Cc1ccc(O)cc1Nc1ccnc2ccc(C(C)(C)C)cc12 [GW856805],15,0,11,16,79,41,22,51,39,28
Nc1cccc(-c2ccc3c(N)n[nH]c3c2)c1 [GSK2193613],93.9,64,55,0,0,49,0,42,48,17
COc1cccc(C2=C(Nc3cccc(O)c3)C(=O)NC2=O)c1 [SB-390771],49,0,17,0,18,22,3,3,5,0
CN(c1ccc(NC(=O)Nc2cccc(Cl)c2)cc1)c1ccnc(N)n1.Cl [GW830707],0,0,0,0,1,5,0,53,35,12
Cl.O=C(Nc1ccc(Oc2ccc3[nH]c(NC(=O)c4ccco4)nc3c2)cc1)Nc1cc(C(F)(F)F)ccc1F [GW683134],1,7,0,86,43,6,0,78,23,3
Cn1cc(-c2ccc3c(c2)CCN3C(=O)Cc2cc(F)cc(F)c2F)c2c(N)ncnc21 [GSK2634140],39,15,13,99.7,0,0,54,36,30,34
N#Cc1cnc2cc(-c3cnc(CNCCN4CCOCC4)s3)ccc2c1Nc1ccc(Oc2ccccc2)cc1 [GW664114],15,0,29,0,26,21,81,0,2,0
CN(c1ccc(F)c(NC(=O)c2cccc(OC(C)(C)C#N)c2Cl)c1)c1ccc2nc(NC(=O)C3CC3)sc2n1,0,71,27,0,36,2,0,0,0,0
